Measured values taken from PubChem BioAssay (EPA / NIEHS).
Records with an inconclusive call do not appear. Activity calls are given as the source filed them. The calls were made as follows, unless noted: active = hit-call score of the fitted dose curve at least 0.9, where 1 is the maximum; inactive = score below 0.9.

How the values were obtained:
[1] = ACEA_ER_80hr: ACEA Biosciences xCELLigence Real-Time Cell Analysis on Estrogen Receptor Agonism for Proliferation (AID 2282667; active = hit-call score of the fitted dose curve at least 0.9, where 1 is the maximum); settings: T47D proliferation, impedance (xCELLigence), 80 h
Summary of the method: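 Real-time electrical impedance tracked growth of the human breast line T47D, with the 80 h post-dosing value used. Dosing spanned eight 1:4 steps down from a 100 uM final top concentration, run in duplicate.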

[2] = ATG_CRE_CIS: Attagene CIS-FACTORIAL HepG2 Assay for human cAMP Responsive Element (CRE) binding protein 3 (AID 2282926); settings: HepG2 CRE cis-reporter, Attagene multiplexed mRNA; actives raise or lower the signal
Summary of the method: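 Human liver HepG2, transient MRTU transfection, 24 h compound exposure. Total RNA → oligo(dT) RT → PCR → 6-FAM primer extension → HpaI cut → CE. Activity called both directions vs DMSO.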

[3] = biological target: CCAAT/enhancer-binding protein beta (Homo sapiens) (UniProt P17676); experiment: ATG_C_EBP_CIS: Attagene CIS-FACTORIAL HepG2 Assay for human CCAAT/Enhancer Binding Protein (C/EBP) beta (AID 2282927); settings: HepG2 Attagene cis-factorial transcription factor reporter; actives raise or lower the signal
CCAAT/enhancer-binding protein beta (Homo sapiens), sequence (P17676 whole entry, looked up, the tested form may be a part): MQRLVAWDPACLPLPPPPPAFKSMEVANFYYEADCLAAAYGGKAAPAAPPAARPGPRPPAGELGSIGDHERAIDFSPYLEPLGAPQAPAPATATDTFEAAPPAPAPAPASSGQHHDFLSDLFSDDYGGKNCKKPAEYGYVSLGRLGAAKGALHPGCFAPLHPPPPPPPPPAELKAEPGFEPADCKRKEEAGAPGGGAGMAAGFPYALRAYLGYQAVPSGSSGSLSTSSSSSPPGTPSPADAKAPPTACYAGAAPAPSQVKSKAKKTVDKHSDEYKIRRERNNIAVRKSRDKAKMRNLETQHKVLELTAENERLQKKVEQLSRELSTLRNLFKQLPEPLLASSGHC
Summary of the method: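 Endogenous C/EBPb-driven reporter transcripts measured in transfected human HepG2 cells at 24 h via RT-PCR and capillary electrophoresis of labelled fragments. Activity fitted in both directions relative to DMSO baseline.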

[4] = ATG_DR4_LXR_CIS: Attagene CIS-FACTORIAL HepG2 Assay for human Liver X Receptor (LXR), DR4 submotif (AID 2282929); settings: HepG2 Attagene DR4 cis-reporter, mRNA transcription; actives raise or lower the signal
Summary of the method: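 HepG2 cells transiently transfected with cis-promoter-driven multiplexed reporter units (DR4 element) were dosed for 24 h. Reporter mRNA was quantified by RT-PCR, fluorescent primer extension, HpaI digestion and capillary electrophoresis; bidirectional fitting versus DMSO baseline.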

[5] = ATG_AP_1_CIS: Attagene CIS-FACTORIAL HepG2 Assay for human Activator Protein 1 (AP-1) (AID 2282931); settings: HepG2 Attagene cis-factorial AP-1 reporter mRNA; actives raise or lower the signal
Summary of the method: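 HepG2 cells transiently transfected with cis-element-driven multiplex reporter units; 24 h compound exposure. Reporter mRNA quantified by RT-PCR, FAM-labelled fragments resolved by capillary electrophoresis; bidirectional fit versus DMSO baseline.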

[6] = ATG_AP_2_CIS: Attagene CIS-FACTORIAL HepG2 Assay for human Activator Protein 2 (AP-2) (AID 2282932); settings: HepG2 AP-2 cis-reporter, Attagene transcription factor profiling; actives raise or lower the signal
Summary of the method: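 Step one: transient transfection of HepG2 with reporter transcription units. Step two: 24 h chemical exposure. Step three: RNA extraction, RT-PCR, labelled fragment analysis by capillary electrophoresis; DMSO serves as baseline.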

[7] = ATG_BRE_CIS: Attagene CIS-FACTORIAL HepG2 Assay for human Bone Morphogenetic Protein (BMP) Response Element (BRE) (AID 2282933); settings: HepG2 BMP response element reporter, Attagene transcription factor profiling; actives raise or lower the signal
Summary of the method: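 Endogenous transcription factor activity read in transiently transfected HepG2 cells after 24 h chemical exposure. Bidirectional curve fitting against DMSO; readout is reporter transcript level by RT-PCR with capillary electrophoresis of labelled products.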

[8] = biological target: Retinoic acid receptor alpha (Homo sapiens) (UniProt P10276); experiment: ATG_DR5_RAR_CIS: Attagene CIS-FACTORIAL HepG2 Assay for human Retinoic Acid Receptor Alpha (RARE), DR5 submotif (AID 2282934); settings: HepG2 Attagene cis-factorial RARE DR5 reporter, mRNA; actives raise or lower the signal
Retinoic acid receptor alpha (Homo sapiens), sequence (P10276 whole entry, looked up): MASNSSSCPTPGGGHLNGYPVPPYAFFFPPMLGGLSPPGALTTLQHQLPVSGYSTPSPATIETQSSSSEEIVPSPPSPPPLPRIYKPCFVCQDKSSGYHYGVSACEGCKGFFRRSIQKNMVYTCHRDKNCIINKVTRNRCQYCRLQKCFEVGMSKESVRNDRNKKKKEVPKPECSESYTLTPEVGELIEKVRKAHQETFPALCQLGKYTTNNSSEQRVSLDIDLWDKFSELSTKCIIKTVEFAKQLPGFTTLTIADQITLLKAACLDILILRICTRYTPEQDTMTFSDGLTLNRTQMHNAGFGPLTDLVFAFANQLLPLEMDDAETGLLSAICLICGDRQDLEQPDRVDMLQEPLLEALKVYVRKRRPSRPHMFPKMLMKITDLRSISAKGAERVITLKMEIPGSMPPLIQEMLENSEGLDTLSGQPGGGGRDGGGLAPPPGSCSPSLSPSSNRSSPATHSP
Summary of the method: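 Reporter transcripts from a DR5-regulated unit, measured via RT-PCR plus capillary electrophoresis, reflect endogenous RAR activity in transiently transfected human HepG2 liver cells. Exposure lasted 24 h; gain or loss of signal scored against DMSO.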

[9] = biological target: Aryl hydrocarbon receptor (Homo sapiens) (UniProt P35869); experiment: ATG_Ahr_CIS: Attagene CIS-FACTORIAL HepG2 Assay for human Aryl Hydrocarbon Receptor (Ahr) (AID 2282930); settings: HepG2 AhR cis-factorial reporter transcription; actives raise or lower the signal
Aryl hydrocarbon receptor (Homo sapiens), sequence (P35869 whole entry, looked up): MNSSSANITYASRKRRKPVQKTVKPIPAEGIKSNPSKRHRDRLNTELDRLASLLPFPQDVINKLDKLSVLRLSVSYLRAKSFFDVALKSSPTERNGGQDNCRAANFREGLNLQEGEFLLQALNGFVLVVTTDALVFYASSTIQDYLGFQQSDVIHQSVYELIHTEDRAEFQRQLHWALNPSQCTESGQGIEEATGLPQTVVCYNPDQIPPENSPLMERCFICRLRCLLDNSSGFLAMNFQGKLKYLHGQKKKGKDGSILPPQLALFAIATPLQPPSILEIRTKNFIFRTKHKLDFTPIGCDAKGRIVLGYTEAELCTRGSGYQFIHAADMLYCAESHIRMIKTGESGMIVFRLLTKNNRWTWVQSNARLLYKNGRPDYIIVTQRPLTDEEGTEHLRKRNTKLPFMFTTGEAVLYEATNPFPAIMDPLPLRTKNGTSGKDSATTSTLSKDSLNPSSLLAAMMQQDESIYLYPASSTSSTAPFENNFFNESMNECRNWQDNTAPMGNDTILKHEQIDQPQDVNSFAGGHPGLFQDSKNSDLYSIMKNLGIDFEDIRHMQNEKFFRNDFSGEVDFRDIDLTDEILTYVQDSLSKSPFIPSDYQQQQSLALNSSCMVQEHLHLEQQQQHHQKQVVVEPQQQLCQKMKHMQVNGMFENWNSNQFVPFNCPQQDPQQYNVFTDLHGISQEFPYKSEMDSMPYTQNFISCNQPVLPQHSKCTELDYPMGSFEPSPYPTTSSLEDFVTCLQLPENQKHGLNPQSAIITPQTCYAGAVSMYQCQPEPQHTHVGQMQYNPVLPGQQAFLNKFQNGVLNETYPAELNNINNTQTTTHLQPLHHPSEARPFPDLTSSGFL
Summary of the method: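 Reporter mRNA levels, quantified by RT-PCR and fluorescent capillary electrophoresis, reflect endogenous AhR transcriptional activity in HepG2 cells carrying transfected cis-promoter reporter constructs. Readout at 24 h post-dose; gain or loss fitted against DMSO baseline.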

Measured: outcome

FC(F)(F)C(F)(F)C(F)(F)CI
not listed: [9]
inactive: all other assays above

C=CC(F)(F)C(F)(F)C(F)(F)C(F)(F)C(F)(F)C(F)(F)C(F)(F)C(F)(F)F
not listed: [9]
inactive: all other assays above

CS(C)(=O)=O
inactive: all assays above

OC[C@@H](O)[C@@H](O)[C@H](O)[C@@H](O)CO
inactive: all assays above

CC(C)c1ccccc1N
inactive: all assays above

CCCCCC=O
not listed: [8] | [9]
inactive: all other assays above

FC(F)(F)C(F)(F)C(F)(F)C(F)(F)CCI
not listed: [9]
inactive: all other assays above

[Co]
not listed: [9]
inactive: all other assays above

C=CC(F)(F)C(F)(F)C(F)(F)C(F)(F)C(F)(F)C(F)(F)C(F)(F)C(F)(F)C=C
inactive: all assays above

CCCCCCOC(=O)c1ccccc1
not listed: [9]
inactive: all other assays above

O=C(O)C(F)(F)C(F)(F)F
inactive: all assays above
